Laboratory results reported in PubChem BioAssay (NCI).
Where “and” joins values, the source holds several entries; their conditions need not be identical. Equal entries are not always repeated. The panel holds about 83,000 compounds, 20% with a hit somewhere; the sample as a whole holds those more often.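 Testing used 96-well plates and a 48-hour single-concentration exposure. Example: -40 means 40% of the starting cells died.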 Unmarked numbers belong to inactive results. Calls of active or inactive are those of the source. Rule for the calls: active = growth percent below 10; inactive = the rest.

tested on: MDA-MB-468 breast; test: NCI-60 one-dose screen, 48 h (100 = growth as untreated, 0 = no growth, -100 = all killed); details: 10 µM unless noted

Question: How did the growth turn out when Cc1cccc(C)c1NCc1nnc(-c2ccc(O)cc2)o1 was run?
Answer: The growth was 96.2%.

Question: How did the growth turn out when CC1(C)C(=O)/C(=C\c2ccccn2)C[C@]2(C)[C@H]3CC[C@@H]4[C@@H](C(=O)/C=C/c5ccccn5)CC[C@@]4(C)[C@]3(C)CC[C@@H]12 was run?
Answer: Its growth is -50.6% (active).

Question: With CCC(=O)N1C/C(=C/c2ccc(Br)cc2)C(=O)/C(=C/c2ccc(Br)cc2)C1 as the compound, how does the growth read?
Answer: The growth was -91.5% (active).

Question: For COc1ccc(-c2nc([C@@H](C)Sc3nc(N)cc(N)n3)c(C)s2)cc1OCCN1CCOCC1, which growth is on record?
Answer: Its growth is 92.7%.

Question: Cn1c(=O)c2nc3c(=O)n(C)c(=O)n(C)c3nc2n(C)c1=O was tested. Which growth did it give?
Answer: The growth was 92.1%.

Question: How did the growth turn out when O=C1Nc2ccccc2/C1=C/c1ccc[nH]1 was run?
Answer: Its growth is -26% (active).

Question: With CCCCCCCCCC[C@@H](C)[C@@H]1CC(=O)N[C@H]([C@@H](C)O)C(=O)N[C@@H](C)C(=O)N[C@H](C)C(=O)N[C@@H](CCC(N)=O)C(=O)N[C@H](Cc2ccc(O)cc2)C(=O)N[C@@H](C(C)CC)C(=O)O1 (stereo not given in full) as the compound, how does the growth read?
Answer: Its growth is 2.46% (active).

Question: With O=[N+]([O-])c1cc(NS(=O)(=O)c2ccccc2)ccc1NS(=O)(=O)c1ccccc1 as the compound, how does the growth read?
Answer: Its growth is 92.9%.

Question: For COc1ccc2[nH]c(C(=O)OCc3ccc4c(Cl)cc(Cl)c(O)c4n3)cc2c1, which growth is on record?
Answer: Its growth is -83.1% (active).

Question: For COC(=O)C1(C)CCC[C@]2(C)[C@H]3C[C@H]4C(C(C)C)=C[C@]3(CC[C@@H]12)[C@H]1[C@@H]4[C@@H](OC(=O)c2ccco2)CC[C@@H]1OC(=O)c1ccco1 (stereo not given in full), which growth is on record?
Answer: The growth was 102%.

Question: For C=C1c2nc3ccccc3n2C=C(c2ccc(Cl)cc2)N1Cc1ccccc1, which growth is on record?
Answer: Its growth is 59.1%.

Question: For NC(N)=N/N=C/c1ccc(-c2ccc(-c3ccc(Cl)cn3)s2)cc1, which growth is on record?
Answer: Its growth is 94.4%.

Question: COc1ccc(N2CCN(CC(=O)N3CCN(c4nnc(-c5ccccc5)c(-c5ccccc5)n4)CC3)CC2)cc1 was tested. Which growth did it give?
Answer: The growth was 50.6%.

Question: With Fc1ccccc1-c1nc(-c2nc3cc(Cl)c(Cl)cc3[nH]2)c2ccccn12 as the compound, how does the growth read?
Answer: The growth was 63.1%.

Question: CCN(CC)CCCCCCNc1ccnc2cc(Cl)ccc12 was tested. Which growth did it give?
Answer: Its growth is 61.1%.

Question: COc1cccc(NC(=O)c2cccc(-c3cc(=O)c4c(OC)c(OC)c(OC)cc4o3)c2)c1 was tested. Which growth did it give?
Answer: Its growth is 79%.

Question: How did the growth turn out when CCNc1nc(O)c(/C=C2\C=Nc3ncccc32)s1 was run?
Answer: Its growth is -34.7% (active).

Question: With O=C(/C=C/c1ccc(Cl)s1)c1ccc(Cl)s1 as the compound, how does the growth read?
Answer: The growth was 88.1% and 79.5%.

Question: Which growth does the source give for CCN(CC)CCNC(=O)n1cc(-c2ccncc2)c(-c2cc(Cl)cc(OC)c2)n1 here?
Answer: Its growth is 80.5%.

Question: Which growth does the source give for CCOC(=O)c1c(Nc2ccccc2)nn2c(-c3ccco3)c(C#N)cnc12 here?
Answer: Its growth is 89.4%.

Question: How did the growth turn out when Oc1ccc(CSc2nnc(-c3ccccc3)o2)c2cccnc12 was run?
Answer: Its growth is 22.9%.

Question: How did the growth turn out when COc1ccc(/C(=C2/O[C@@H]([C@H]3COC(C)(C)O3)[C@H]3OC(C)(C)O[C@@H]23)c2cc(OC)c(OC)c(OC)c2)cc1O was run?
Answer: Its growth is 113%.

Question: With Cc1nc2sc(C(=O)Nc3cccc(Cl)c3C)c(N)c2cc1C(O)c1ccccc1 (stereo not given) as the compound, how does the growth read?
Answer: The growth was 18.5%.

Question: For N=C(N)Sc1cccc[n+]1[O-], which growth is on record?
Answer: Its growth is 62.4%.

Question: CN1CCN(CCCOc2cccc3nc(Nc4cc(Cl)cc(Cl)c4)ccc23)CC1 was tested. Which growth did it give?
Answer: The growth was -52.6% (active).
